# ABHD5 PLIN5 PPI = ABHD5-PLIN5 interaction inhibitors, primary screen, cell lysate, split luciferase complementation, luminescence; Perilipin-5 (Homo sapiens) + 1-acylglycerol-3-phosphate O-acyltransferase ABHD5 (Homo …; Split G. princeps luciferase complementation, 4 h; 360,000 compounds, 0.78% hits; inhibition, % at 4 µM;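 active = inhibition above the mean inhibition across every tested compound plus 3 SD, cut at about 22% in these data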
# Cardio protect = cardioprotection against H2O2-induced cell death, primary screen, uHTS, H9c2 cells, ATPLite luminescence; 360,000 compounds, 0.63% hits; protection from H2O2 cell death, % at 20 µM; H9c2 cardiomyocytes, H2O2 injury protection, 2 h;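 active = compounds giving at least 50% protection of heart cells from peroxide-induced death in the single-dose screen, raw or plate-pattern-corrected value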
# Rtt109 HAT inh = inhibitors of C. albicans Rtt109/Vps75 HAT, primary screen, biochemical, ThioGlo CoA-SH fluorescence, plate reader; Histone acetyltransferase RTT109 (Candida albicans (strain SC5314 / ATCC MYA-2876)), …; purified Rtt109/Vps75, 4 h; inhibition, % at 34.9 µM; 330,000 compounds, 0.16% hits;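 active = inhibition of at least 50% in every replicate; inconclusive = best replicate reaches 50% inhibition but some replicates fall short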
# sPLA2-III inh = human group III sPLA2 inhibitors, primary screen, biochemical, QFRET, BODIPY PC-A2 liposome substrate; Group 3 secretory phospholipase A2 (Homo sapiens), Q9NZ20; inhibition, % at 12.2 µM; QFRET BODIPY PC-A2 liposome hydrolysis, fluorescence; 370,000 compounds, 0.56% hits;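 active = inhibition above mean plus 3 SD of compounds lying within the high and low control bounds, cut at about 19% in these data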
# Target sequence (Q9NZ20 whole entry, looked up): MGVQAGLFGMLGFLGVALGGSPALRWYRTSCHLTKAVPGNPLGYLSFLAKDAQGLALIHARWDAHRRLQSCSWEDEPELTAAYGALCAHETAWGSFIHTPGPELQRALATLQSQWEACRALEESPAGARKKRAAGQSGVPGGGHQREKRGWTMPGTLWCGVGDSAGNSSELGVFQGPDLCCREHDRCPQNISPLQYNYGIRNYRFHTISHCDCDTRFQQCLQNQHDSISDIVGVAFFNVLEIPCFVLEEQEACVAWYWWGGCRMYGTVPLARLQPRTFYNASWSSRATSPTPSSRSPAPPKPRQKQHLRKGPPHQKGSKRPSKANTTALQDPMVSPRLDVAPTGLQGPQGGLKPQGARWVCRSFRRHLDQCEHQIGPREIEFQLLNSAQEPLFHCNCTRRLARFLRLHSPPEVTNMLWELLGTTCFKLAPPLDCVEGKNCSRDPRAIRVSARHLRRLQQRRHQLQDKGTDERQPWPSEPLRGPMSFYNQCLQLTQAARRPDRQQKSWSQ
# DAGLB inhibitor = DAGLB lipase inhibitors, primary screen, biochemical, fluorescence, HTS. Diacylglycerol lipase-beta (Homo sapiens), Q8NCG7. HEK293T DAGLB membrane lysate, EnzChek fluorogenic substrate. inhibition, % at 5.17 µM. 340,000 compounds, 0.059% hits; in the data active = inhibition above about 34%
# Myeloid diff MLP = induction of myeloid progenitor differentiation, primary screen, cell-based, flow cytometry, MLPCN library; ER-HoxA9 myeloid progenitors, lysozyme-GFP differentiation; calls only at 10 µM; 360,000 compounds, 1% hits; AID 624256, 2012;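 active = normalized GFP-positive differentiation at or above the plate's own cutoff, the solvent-only control mean plus 3 SD; inconclusive = no clear call, values can overlap the other calls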;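 also: cells exposed to compound for four days before flow analysis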
# Numbers stand for hits; – = inactive; ? = inconclusive; · = not tested or not shown; + = active, no number. Compounds with a hit are over-represented: about 2.9% of the library has one in this group of screens.
SMILES,ABHD5 PLIN5 PPI,Cardio protect,Rtt109 HAT inh,sPLA2-III inh,DAGLB inhibitor,Myeloid diff MLP
CCOc1ccc(-n2c(C)c(C(C)=O)c3cc(OC(C)=O)ccc32)cc1,–,50.1,–,–,–,–
O=C(NCC(c1cccs1)N1CCc2ccccc21)c1ccccc1 (centres undefined),–,–,–,–,–,+
COC(=O)/C=C/c1c(C)nc(NCc2ccccc2)nc1Cl,–,–,–,–,–,+
COc1ccc(NC(=O)c2ccc(N(C)S(C)(=O)=O)cc2)cc1OC,–,–,–,–,–,–
CCOc1ccc2nc(NC(=O)c3ccc(OCC4CCCO4)cc3)sc2c1 (centres undefined),–,–,·,–,–,+
COc1ccc(C(=O)Nc2nnc(Cc3cccs3)s2)cc1OC,–,–,–,–,–,+
CC(C)n1c(O)c(N=Nc2ccc(Cl)nn2)c2ccccc21,–,65,–,–,–,–
Cn1c(=O)n(C)c2cc(N3CCCCC3)c(NC(=O)c3ccccc3)cc21,–,–,–,–,–,–
Cc1ccc(-c2cc(-c3ccc(F)cc3)c(C#N)c(N)n2)o1,–,–,·,–,–,+
COc1ccc(-c2cnc3c(NC(C)=O)cc(-c4ccccc4OC)cn23)cc1OC,–,–,·,–,·,?
Cc1ccc(C2/C(=C(/O)c3ccc(Br)cc3)C(=O)C(=O)N2Cc2ccco2)o1 (centres undefined),22.9,–,–,–,–,–
O=C(Cc1ccccc1)Nc1nccs1,–,–,–,–,–,–
Cn1c(C(=O)NN)cc2cc(OCc3ccccc3)ccc21,–,–,·,–,·,+
O=C1OCCN1C(=O)[C@H]1[C@H](c2ccc([N+](=O)[O-])cc2)C(c2ccccc2)=NN1c1ccc(Br)cc1,–,54.7,–,–,–,–
Cc1nc2ccccc2n1CC(=O)NC1CCCC1,–,–,51,–,–,–
CCCCc1nc2sc3c(c2c(=O)[nH]1)CCC3,–,70,–,–,–,–
C=CCNc1nc(N)c(C(=C(C#N)C#N)c2ccc(Br)cc2)s1,–,56,–,–,–,–
CC(C)(C)c1cc(N)n2nc(C(C)(C)C)cc2n1,–,–,53,–,–,–
CN(C)S(=O)(=O)c1cc(NC(=O)CSc2cccc[n+]2[O-])ccc1Cl,–,–,–,–,–,–
Cc1cc(C)n2nc(C(=O)OCC(=O)NC(=O)c3ccccc3)nc2n1,–,–,–,–,–,–
Cc1cc(C)c(C)c(S(=O)(=O)N2CCN(C(=O)CCc3nc4ccccc4c(=O)[nH]3)CC2)c1C,–,70,–,–,–,–
Fc1cnc(N/N=C/c2ccc(-c3ccc(Br)cc3)o2)nc1N1CCOCC1,–,–,–,–,–,–
O=C(CCc1nnc(C2(c3ccc(Cl)cc3)CCC2)o1)NCCCn1cccn1,–,–,50,–,–,–
COc1ccc(S(=O)(=O)n2c(C)nc3ccccc32)cc1C,–,–,–,–,–,–
CC(=O)OCC1=C(C(=O)O)N2C(=O)C(NC(=O)CCn3nc(C)c(Cl)c3C)C2SC1 (centres undefined),–,–,–,–,–,–
SMILES,ABHD5 PLIN5 PPI,Cardio protect,Rtt109 HAT inh,sPLA2-III inh,DAGLB inhibitor,Myeloid diff MLP
Cc1[nH]n2c(=O)cc(C(C)(C)C)nc2c1-c1ccccc1,–,53,–,–,–,–
Cc1[nH]nc2c1C(c1ccc(F)cc1)C(C#N)=C(N)O2 (centres undefined),–,–,–,–,–,–
COc1ccc(-n2nc(C(=O)NCC(=O)Nc3cc(OC)c(OC)c(OC)c3)c3ccccc3c2=O)cc1Cl,–,58.1,–,–,–,–
C#CCOCCOCCOCCNc1nc(N2CCN(C(=O)CCCCCCCCCCNC(=O)Cn3cc(C[C@@H](C)O)nn3)CC2)nc(N2CCN(C(=O)CCCCCCCCCCNC(=O)[C@H](CCCN=C(N)N)n3cc(C[C@@H](C)CC)nn3)CC2)n1,55,–,?,·,–,–
CSCC[C@H](NC(=O)Nc1cccc(Br)c1)C(=O)O,–,–,–,–,–,+
COc1ccc(C(=O)COC(=O)CNC(=O)c2ccccc2)cc1F,–,–,–,–,–,–
O=S(=O)(NCCN1CCOCC1)c1ccc(Oc2ccccc2Cl)cc1,–,–,–,–,–,+
O=C(/C=C/c1ccccc1)C1C(=O)c2ccccc2C1=O,–,–,–,–,–,–
CCCNC(=O)c1cc(S(=O)(=O)N2CCC3(CC2)OCCO3)ccc1F,–,–,·,–,–,–
COc1ccc(/C=C2\C(=O)NC(=S)N2C(=O)c2ccc(C)cc2)cc1,–,–,–,–,–,–
CC(C)C(=O)Nc1nnc(S(=O)(=O)N2CCc3ccccc32)s1,–,–,–,–,–,–
CCC1CCCCN1C(=O)COC(=O)COc1ccc(Br)cc1 (centres undefined),–,–,–,–,–,–
Cc1nn(C)c(C)c1N1C(=O)c2cccc3c(Br)ccc(c23)C1=O,–,–,–,–,–,+
O=C(O)c1ccccc1Nc1ccccc1C(=O)O,–,–,–,–,–,–
CC(C)N(C(=O)[C@H]1C[C@H](CC(=O)NC(C)(C)C)C(=O)N2CCc3c([nH]c4cc(-c5ccco5)ccc34)[C@]12C)C(C)C,–,–,–,–,–,–
N#CC1(CCCN2CCCCC2)c2ccccc2CCc2ccccc21,–,–,–,–,–,–
C[C@]12c3[nH]c4cc(-c5ccco5)ccc4c3CCN1C(=O)[C@@H](CC(=O)NCc1cccc(C(F)(F)F)c1)C[C@@H]2C(=O)N1CCCCC1,–,–,–,–,–,–
O=C(NCCc1ccccc1)c1ccc2nc(-c3ccco3)c(-c3ccco3)nc2c1,29,–,–,·,–,–
CCN1C(=O)[C@H]2[C@@H](c3ccc(C)cc3)N[C@]3(CCCN(CC4CCCCC4)C3=O)[C@H]2C1=O,–,–,·,–,–,–
c1ccc(-c2c[n+]3c(n2-c2ccccc2)CCC3)cc1,–,–,–,–,–,+
COc1ccc2cc(C3CC(c4cccs4)=NN3S(C)(=O)=O)c(Cl)nc2c1 (centres undefined),–,–,·,–,–,–
C#CCOCCOCCOCCNc1nc(N2CCN(C(=O)CCCCCCCCCCNC(=O)[C@H]([C@@H](C)CC)n3cc(CCCCCN)nn3)CC2)nc(N2CCN(C(=O)CCCCCCCCCCNC(=O)[C@H](CO)n3cc(CCCCCN)nn3)CC2)n1,39.4,–,–,·,–,–
Cc1cc(/C=N/NC(N)=S)c(C)n1-c1ccc(Br)cc1,–,–,–,–,–,–
CC1Cc2nc(SCC(=O)c3ccccc3)n(Cc3ccccc3)c(=O)c2S1 (centres undefined),–,–,–,–,–,+
